According to PubChem BioAssay (NCATS):
Results filed as inconclusive are left out. A call without a number means that no potency is given here. Calls of active or inactive are those of the source. Unless noted, calls follow the shape of the dose curve; as a rule, active = well fitted curve in the direction sought with a large enough effect; inconclusive = small, poorly fitted or top-dose-only effect, or another doubt; inactive = no such curve, though single readings can be large; an effect the other way counts as inactive or inconclusive. Bridge positions count the residues as written; N and C are the ends. Square brackets hold non-standard residues; d marks the D form. Peptide text beside a SMILES is read from it. * marks the point of attachment. ξ: configuration not given here. ξDab(CH2SO3H) = NC(CCNCS(=O)(=O)O)C(=O)O; Heptanoyl(6-Me) = CC(C)CCCCC(=O)*; Dab = NCC[CH](N)C(=O)O

How the values were obtained:
[1] = target: Luciferin 4-monooxygenase (Photinus pyralis) (UniProt P08659); experiment: Biochemical firefly luciferase enzyme assay for NPC (AID 624030); also: nearly all actives have a fitted effect of over 70% in size; also: potency is read from the fitted curve at half-maximal effect
In short: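 Purified P. pyralis luciferase at 10 nM in 50 mM Tris Acetate (final), luminescence read within 5 minutes of enzyme addition to compounds. Activity normalised to PTC124 versus DMSO; concentration-response curves classed by r2, magnitude and activity.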

[2] = S16 Schwann cell viability assay (CellTiter-Glo assay) (AID 624031); also: nearly all actives have a fitted effect of over 70% in size; also: potency is read from the fitted curve at half-maximal effect
In short: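 Counter-screen for cytotoxicity: parental S16 rat Schwann cells lacking the PMP22 reporters, treated 24 h with compound, viability from cellular ATP by CellTiter-Glo luminescence, normalized to DMSO (0%) and no-cell wells.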

[3] = S16 Schwann cell PMP22 intronic element beta-lactamase assay (AID 624044; calls by dose curve; also: nearly all actives have a fitted effect of over 15% in size; also: potency is read from the fitted curve at half-maximal effect)
In short: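 Beta-lactamase reporter under a PMP22 intronic regulatory element in stable S16 rat Schwann cells; 24 h compound exposure. 460 nm blue signal normalized between DMSO (0%) and potassium clavulanate, with 535 nm FRET tracking viability; curves classed by r2 and response.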

CP260 = experiment: qHTS profiling for inhibitors of Plasmodium falciparum proliferation (AID 504749); also: nearly all actives have a fitted effect of over 60% in size; also: potency is read from the fitted curve at half-maximal effect; conditions: P. falciparum in erythrocytes, SYBR Green DNA, 72 h; series mostly up to 28.7 µM
In short: (§1)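 Each compound contacts P. falciparum-infected red blood cells for 72 h at 37 C; lysis buffer (Tris, EDTA, saponin, Triton X, SYBR Green I) is added and fluorescence measured next morning; values normalized to controls.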

DIV14 = experiment: as above; conditions: P. falciparum in erythrocytes, SYBR Green DNA, 72 h; series mostly up to 28.7 µM
In short: as §1

DIV17 = experiment: as above; conditions: P. falciparum in erythrocytes, SYBR Green DNA, 72 h; series mostly up to 28.7 µM
In short: as §1

GB4 = experiment: as above; conditions: P. falciparum in erythrocytes, SYBR Green DNA, 72 h; series mostly up to 28.7 µM
In short: as §1

ICS = experiment: as above; conditions: P. falciparum in erythrocytes, SYBR Green DNA, 72 h; series mostly up to 28.7 µM
In short: as §1

W2 = experiment: as above; conditions: P. falciparum in erythrocytes, SYBR Green DNA, 72 h; series mostly up to 28.7 µM
In short: as §1

[4] = target: Mitogen-activated protein kinase 10 (Mus musculus) (UniProt Q61831); experiment: JNK3 AlphaScreen Assay (AID 530; active = well fitted curve in either direction with a large enough effect, not every such curve was filed as active;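 also: kinase came from lysate of stimulated human HepG2 cells; signal reports phosphorylation of biotinylated GST-cJun 1-79 at Ser73 with 10 µM ATP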)
In short: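 Activity was read by AlphaScreen after JNK3-containing HepG2 lysate (cytokine pre-activated) phosphorylated biotinylated GST-cJun with 10 uM ATP at room temperature. Phospho-Ser73 cJun antibody with Protein-A acceptor beads provided detection.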

Sequence of Luciferin 4-monooxygenase (Photinus pyralis) (P08659 whole entry, looked up): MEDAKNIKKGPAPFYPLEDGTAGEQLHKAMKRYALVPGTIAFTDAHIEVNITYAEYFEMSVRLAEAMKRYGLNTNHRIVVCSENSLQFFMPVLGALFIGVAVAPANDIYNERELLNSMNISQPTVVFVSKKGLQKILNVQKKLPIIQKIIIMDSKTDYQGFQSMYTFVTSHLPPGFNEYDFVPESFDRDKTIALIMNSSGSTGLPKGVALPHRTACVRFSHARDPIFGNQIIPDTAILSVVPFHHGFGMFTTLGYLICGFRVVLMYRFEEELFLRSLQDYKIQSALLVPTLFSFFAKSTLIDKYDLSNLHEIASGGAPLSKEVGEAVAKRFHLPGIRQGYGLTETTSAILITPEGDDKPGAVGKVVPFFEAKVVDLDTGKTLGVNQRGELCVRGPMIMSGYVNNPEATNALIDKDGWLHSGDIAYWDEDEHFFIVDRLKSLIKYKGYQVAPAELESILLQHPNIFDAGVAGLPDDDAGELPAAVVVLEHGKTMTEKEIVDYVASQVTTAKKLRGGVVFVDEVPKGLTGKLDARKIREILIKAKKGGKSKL

Structure (SMILES)	Potency [1]	Potency [2]	Potency [3]	Potency (CP260)	Potency (DIV14)	Potency (DIV17)	Potency (GB4)	Potency (ICS)	Potency (W2)	outcome [4]
O=C(OCC1OC(OC(=O)c2cc(O)c(O)c(OC(=O)c3cc(O)c(O)c(O)c3)c2)[C@@H](OC(=O)c2cc(O)c(O)c(OC(=O)c3cc(O)c(O)c(O)c3)c2)C(OC(=O)c2cc(O)c(O)c(OC(=O)c3cc(O)c(O)c(O)c3)c2)C1OC(=O)c1cc(O)c(O)c(OC(=O)c2cc(O)c(O)c(O)c2)c1)c1cc(O)c(O)c(OC(=O)c2cc(O)c(O)c(O)c2)c1 (stereo partly specified)	12.8 µM (active)	20.3 µM (active)	22.4 µM (active)	3.55 µM (active)	3.79 µM (active)	2.69 µM (active)	3.38 µM (active)	2.51 µM (active)	1.51 µM (active)	
CCC(C)C1NC(=O)C(CCNCS(=O)(=O)O)NC(=O)C(NC(=O)C(CCNCS(=O)(=O)O)NC(=O)C(NC(=O)C(CCNCS(=O)(=O)O)NC(=O)CCCCC(C)C)C(C)O)CCNC(=O)C(C(C)O)NC(=O)C(CCNCS(=O)(=O)O)NC(=O)C(CCNCS(=O)(=O)O)NC(=O)C(C(C)CC)NC1=O (stereo unspecified) ({Heptanoyl(6-Me)}-[ξDab(CH2SO3H)]T[ξDab(CH2SO3H)][Dab][ξDab(CH2SO3H)]II[ξDab(CH2SO3H)][ξDab(CH2SO3H)]T; lactam 4-C; configuration not given here)	inactive	inactive	inactive		inactive	inactive	inactive	inactive	inactive	
CCC(C)C1NC(=O)C(Cc2ccc(O)cc2)NC(=O)C(N)CSSCC(C(=O)N2CCCC2C(=O)NC(CC(C)C)C(=O)NCC(N)=O)NC(=O)C(CC(N)=O)NC(=O)C(CCC(N)=O)NC1=O (stereo unspecified)	inactive			inactive	inactive	inactive	inactive	inactive	inactive	
O=C1/C(=C\c2cccs2)CCC/C1=C/c1cccs1	5.73 µM (active)	inactive	inactive	inactive	inactive		inactive	inactive		
CCC(Oc1ccccc1)C(=O)NC1C(=O)N2C1SC(C)(C)C2C(=O)O (stereo unspecified)	inactive	inactive	inactive	inactive		inactive	inactive	inactive	inactive	
CNCC(=O)NC(CCCN=C(N)N)C(=O)NC(C(=O)NC(Cc1ccc(O)cc1)C(=O)NC(C(=O)NC(Cc1cnc[nH]1)C(=O)N1CCCC1C(=O)NC(C)C(=O)O)C(C)C)C(C)C (stereo unspecified)		inactive		inactive	inactive	inactive	inactive	inactive	inactive	
O=C(O)c1ccccc1-c1c2cc(Br)c(=O)c(Br)c-2oc2c(Br)c(O)c(Br)cc12			inactive	inactive	inactive	inactive	inactive	inactive		
NC(=O)CCC1NC(=O)C(Cc2ccccc2)NC(=O)C(Cc2ccc(O)cc2)NC(=O)CCSSCC(C(=O)N2CCCC2C(=O)NC(CCCN=C(N)N)C(=O)NCC(N)=O)NC(=O)C(CC(N)=O)NC1=O (stereo unspecified)		inactive	inactive	inactive	inactive	inactive	inactive	inactive	inactive	
COc1ccc(-c2nc3ccc(C4=C(C)CC(=O)NN4)cc3[nH]2)cc1	12.8 µM (active)		inactive	inactive						
CN(C)c1ccc(O)c2c1C[C@@H]1C[C@H]3C(N(C)C)C(=O)C(C(N)=O)=C(O)[C@@]3(O)C(=O)C1=C2O (stereo partly specified)	inactive									
CC1CC2C3CCC4=CC(=O)C=C[C@@]4(C)[C@]3(F)C(O)C[C@]2(C)[C@]1(O)C(=O)COP(=O)(O)O (stereo partly specified)	inactive									
CCCC[C@@H]1C[C@H]1C(NS(=O)(=O)c1cccc2cccnc12)c1ccc(-c2ccccc2)cc1 (stereo partly specified)										inactive
